# Measured values as given in paper PMC7862700, “An all-to-all approach to the identification of sequence-specific readers for epigenetic DNA modifications on cytosine”.
# Tests used:
# Assay in all cases: DAPPL (digital affinity profiling via proximity ligation, sequencing); 10 mM Tris-HCl pH 7.5, 50 mM NaCl, 1 mM DTT, 4% glycerol, room temperature, 30 min; GST-TFs on glutathione beads, 16-mer random dsDNA library, 0.1% formaldehyde crosslink after washing; high values mean tight binding
# [1] = target: T1, FLI1 (Homo sapiens, UniProt Q01543 1-452); conditions: protein: recombinant; tags: N-terminal GST; dsDNA, one strand shown
# T1 sequence: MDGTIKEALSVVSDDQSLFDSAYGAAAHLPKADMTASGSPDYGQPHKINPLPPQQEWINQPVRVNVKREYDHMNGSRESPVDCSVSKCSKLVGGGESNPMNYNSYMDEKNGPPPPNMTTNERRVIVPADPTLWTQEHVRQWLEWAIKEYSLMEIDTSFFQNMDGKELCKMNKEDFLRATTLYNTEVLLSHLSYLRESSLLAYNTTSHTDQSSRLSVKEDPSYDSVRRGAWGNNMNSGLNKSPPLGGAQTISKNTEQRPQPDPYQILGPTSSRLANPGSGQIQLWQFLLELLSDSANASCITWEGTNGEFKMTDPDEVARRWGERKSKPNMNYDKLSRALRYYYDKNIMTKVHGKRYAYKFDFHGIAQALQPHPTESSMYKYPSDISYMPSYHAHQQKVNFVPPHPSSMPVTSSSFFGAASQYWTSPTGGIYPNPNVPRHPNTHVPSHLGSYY
# How it was run: (§1)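 Pools of DNA-barcoded human transcription factors, expressed in yeast as GST fusions on glutathione beads and combined with a tag-only sample, were incubated with 200 nmole of a 16-mer random double-stranded DNA library. Incubation took 30 min at room temperature in Tris/NaCl/DTT/glycerol buffer and was followed by washing, 0.1% formaldehyde crosslinking, proximity ligation (BsaI/T4 ligase, 1 h, 37 °C), PCR amplification and sequencing on an Illumina NextSeq500. Binding signal is the ratio of a hexamer's read frequency for a factor to its frequency for the tag-only sample.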
# [2] = target: T2, ELK1 (Homo sapiens, UniProt P19419 1-428); conditions: protein: recombinant; tags: N-terminal GST; dsDNA, one strand shown
# T2 sequence: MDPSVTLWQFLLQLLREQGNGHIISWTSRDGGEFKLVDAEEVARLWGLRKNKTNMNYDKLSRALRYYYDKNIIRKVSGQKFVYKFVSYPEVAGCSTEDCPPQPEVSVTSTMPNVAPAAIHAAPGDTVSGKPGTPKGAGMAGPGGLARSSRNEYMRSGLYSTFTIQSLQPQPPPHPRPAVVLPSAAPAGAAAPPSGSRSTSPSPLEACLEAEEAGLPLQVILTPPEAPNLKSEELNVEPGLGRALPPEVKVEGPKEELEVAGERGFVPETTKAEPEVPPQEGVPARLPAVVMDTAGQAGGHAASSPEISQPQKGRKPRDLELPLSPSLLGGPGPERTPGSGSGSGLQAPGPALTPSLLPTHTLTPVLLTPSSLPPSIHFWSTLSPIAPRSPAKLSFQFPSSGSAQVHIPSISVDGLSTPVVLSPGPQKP
# How it was run: as §1
# [3] = target: T3, GABPA (Homo sapiens, UniProt Q06546 1-454); conditions: protein: recombinant; tags: N-terminal GST; dsDNA, one strand shown
# T3 sequence: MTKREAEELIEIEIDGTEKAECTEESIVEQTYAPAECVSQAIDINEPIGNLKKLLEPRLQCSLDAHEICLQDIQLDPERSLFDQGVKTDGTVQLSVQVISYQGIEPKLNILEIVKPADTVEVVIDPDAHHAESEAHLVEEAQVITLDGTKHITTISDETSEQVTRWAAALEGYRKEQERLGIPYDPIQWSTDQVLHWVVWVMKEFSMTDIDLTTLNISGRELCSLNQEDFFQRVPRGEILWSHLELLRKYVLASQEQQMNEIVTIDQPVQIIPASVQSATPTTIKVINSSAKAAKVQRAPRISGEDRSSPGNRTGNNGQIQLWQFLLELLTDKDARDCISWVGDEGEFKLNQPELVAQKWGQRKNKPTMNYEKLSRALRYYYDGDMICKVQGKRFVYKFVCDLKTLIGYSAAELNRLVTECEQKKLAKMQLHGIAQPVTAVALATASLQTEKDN
# How it was run: as §1
# [4] = target: T4, ERG (Homo sapiens, UniProt P11308 1-479); conditions: protein: recombinant; tags: N-terminal GST; dsDNA, one strand shown
# T4 sequence: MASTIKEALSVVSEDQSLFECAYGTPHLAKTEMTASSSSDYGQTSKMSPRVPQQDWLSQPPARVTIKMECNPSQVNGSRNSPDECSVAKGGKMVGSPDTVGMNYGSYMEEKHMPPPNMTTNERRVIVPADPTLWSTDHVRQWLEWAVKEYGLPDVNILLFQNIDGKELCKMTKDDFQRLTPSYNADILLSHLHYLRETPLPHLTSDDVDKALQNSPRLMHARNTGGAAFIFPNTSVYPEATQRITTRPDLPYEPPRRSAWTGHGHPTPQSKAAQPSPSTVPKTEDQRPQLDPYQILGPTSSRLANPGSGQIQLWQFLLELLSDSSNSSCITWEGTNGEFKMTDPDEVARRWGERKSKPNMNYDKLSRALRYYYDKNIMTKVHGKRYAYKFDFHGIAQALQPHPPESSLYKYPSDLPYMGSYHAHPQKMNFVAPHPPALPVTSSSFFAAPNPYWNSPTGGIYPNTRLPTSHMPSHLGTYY
# How it was run: as §1
# [5] = target: ELF1 (Homo sapiens, UniProt P32519 1-619); conditions: protein: recombinant; tags: N-terminal GST; dsDNA, one strand shown
# ELF1, sequence (P32519 whole entry): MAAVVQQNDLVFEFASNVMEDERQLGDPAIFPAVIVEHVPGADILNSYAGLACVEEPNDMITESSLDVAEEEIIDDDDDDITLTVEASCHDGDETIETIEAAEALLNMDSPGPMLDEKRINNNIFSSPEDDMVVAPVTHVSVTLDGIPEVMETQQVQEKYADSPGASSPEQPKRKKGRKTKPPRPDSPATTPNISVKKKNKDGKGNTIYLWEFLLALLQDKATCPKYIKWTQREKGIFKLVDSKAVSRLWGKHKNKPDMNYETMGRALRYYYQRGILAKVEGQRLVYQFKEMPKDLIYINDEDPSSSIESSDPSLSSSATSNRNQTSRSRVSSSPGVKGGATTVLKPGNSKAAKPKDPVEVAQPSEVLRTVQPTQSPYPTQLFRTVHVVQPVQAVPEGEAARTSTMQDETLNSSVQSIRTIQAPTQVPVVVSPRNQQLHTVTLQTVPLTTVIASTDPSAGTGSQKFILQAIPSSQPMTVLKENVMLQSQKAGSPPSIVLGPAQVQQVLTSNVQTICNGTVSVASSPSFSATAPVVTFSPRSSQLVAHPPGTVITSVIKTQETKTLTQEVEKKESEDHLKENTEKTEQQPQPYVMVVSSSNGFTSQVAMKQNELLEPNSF
# How it was run: as §1
# [6] = target: T5, EHF (Homo sapiens, UniProt Q9NZC4 1-300); conditions: protein: recombinant; tags: N-terminal GST; dsDNA, one strand shown
# T5 sequence: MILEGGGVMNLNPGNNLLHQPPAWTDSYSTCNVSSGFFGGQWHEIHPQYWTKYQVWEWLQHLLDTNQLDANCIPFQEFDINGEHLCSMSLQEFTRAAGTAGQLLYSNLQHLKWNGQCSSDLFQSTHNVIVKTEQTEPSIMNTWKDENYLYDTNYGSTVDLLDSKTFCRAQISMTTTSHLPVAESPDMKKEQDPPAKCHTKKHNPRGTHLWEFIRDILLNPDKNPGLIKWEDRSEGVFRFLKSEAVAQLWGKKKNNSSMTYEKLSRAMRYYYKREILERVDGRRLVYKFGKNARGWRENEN
# How it was run: as §1
# [7] = target: SPI1 (Homo sapiens, UniProt P17947 1-270); conditions: protein: recombinant; tags: N-terminal GST; dsDNA, one strand shown
# How it was run: as §1
# [8] = target: SPIB (Homo sapiens, UniProt Q01892 1-262); conditions: protein: recombinant; tags: N-terminal GST; dsDNA, one strand shown
# SPIB, sequence (Q01892 whole entry): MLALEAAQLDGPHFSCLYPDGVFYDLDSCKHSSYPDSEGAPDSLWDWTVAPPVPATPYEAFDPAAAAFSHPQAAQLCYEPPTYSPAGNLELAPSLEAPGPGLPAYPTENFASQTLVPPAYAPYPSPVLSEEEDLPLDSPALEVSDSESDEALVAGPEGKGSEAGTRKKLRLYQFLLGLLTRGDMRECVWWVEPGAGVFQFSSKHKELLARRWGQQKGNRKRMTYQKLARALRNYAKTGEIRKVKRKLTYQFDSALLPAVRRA
# How it was run: as §1
# [9] = target: T6, ELK3 (Homo sapiens, UniProt P41970 1-407); conditions: protein: recombinant; tags: N-terminal GST; dsDNA, one strand shown
# T6 sequence: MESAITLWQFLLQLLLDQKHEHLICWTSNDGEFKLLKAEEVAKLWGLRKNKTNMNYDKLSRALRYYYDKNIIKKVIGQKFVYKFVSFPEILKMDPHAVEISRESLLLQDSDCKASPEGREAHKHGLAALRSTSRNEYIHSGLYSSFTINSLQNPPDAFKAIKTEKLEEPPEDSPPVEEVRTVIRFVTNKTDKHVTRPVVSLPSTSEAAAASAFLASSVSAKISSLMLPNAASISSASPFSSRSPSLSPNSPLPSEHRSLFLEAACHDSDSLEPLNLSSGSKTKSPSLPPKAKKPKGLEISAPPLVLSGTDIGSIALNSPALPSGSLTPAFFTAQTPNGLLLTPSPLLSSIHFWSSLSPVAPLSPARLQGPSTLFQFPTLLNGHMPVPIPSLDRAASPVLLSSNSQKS
# How it was run: as §1
# [10] = target: T7, FEV (Homo sapiens, UniProt Q99581 1-238); conditions: protein: recombinant; tags: N-terminal GST; dsDNA, one strand shown
# T7 sequence: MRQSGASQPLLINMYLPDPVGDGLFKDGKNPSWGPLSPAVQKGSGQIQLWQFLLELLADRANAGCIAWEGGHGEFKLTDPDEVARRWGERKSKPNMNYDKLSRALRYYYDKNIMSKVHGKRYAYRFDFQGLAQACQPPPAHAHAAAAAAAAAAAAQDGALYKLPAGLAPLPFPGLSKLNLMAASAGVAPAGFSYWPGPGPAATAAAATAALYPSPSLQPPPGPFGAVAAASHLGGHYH
# How it was run: as §1
# [11] = target: ETV5 (Homo sapiens, UniProt P41161 1-510); conditions: protein: recombinant; tags: N-terminal GST; dsDNA, one strand shown
# ETV5, sequence (P41161 whole entry): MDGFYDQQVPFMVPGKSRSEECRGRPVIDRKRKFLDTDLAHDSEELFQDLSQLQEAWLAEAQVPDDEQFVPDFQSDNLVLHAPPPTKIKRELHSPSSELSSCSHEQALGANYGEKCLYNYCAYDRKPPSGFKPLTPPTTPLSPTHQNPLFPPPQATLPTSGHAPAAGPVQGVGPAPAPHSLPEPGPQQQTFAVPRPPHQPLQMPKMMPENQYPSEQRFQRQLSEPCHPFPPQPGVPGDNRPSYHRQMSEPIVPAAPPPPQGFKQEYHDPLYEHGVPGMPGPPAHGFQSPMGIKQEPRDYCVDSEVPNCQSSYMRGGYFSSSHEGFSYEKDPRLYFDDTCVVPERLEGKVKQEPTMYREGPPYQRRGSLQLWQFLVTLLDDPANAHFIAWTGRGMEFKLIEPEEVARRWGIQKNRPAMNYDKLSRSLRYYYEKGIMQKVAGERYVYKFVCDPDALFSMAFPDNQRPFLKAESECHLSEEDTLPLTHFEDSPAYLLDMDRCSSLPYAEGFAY
# How it was run: as §1
# [12] = target: HSF1 (Homo sapiens, UniProt Q00613 1-529); conditions: protein: recombinant; tags: N-terminal GST; chain copies: 3; dsDNA, one strand shown
# HSF1, sequence (Q00613 whole entry): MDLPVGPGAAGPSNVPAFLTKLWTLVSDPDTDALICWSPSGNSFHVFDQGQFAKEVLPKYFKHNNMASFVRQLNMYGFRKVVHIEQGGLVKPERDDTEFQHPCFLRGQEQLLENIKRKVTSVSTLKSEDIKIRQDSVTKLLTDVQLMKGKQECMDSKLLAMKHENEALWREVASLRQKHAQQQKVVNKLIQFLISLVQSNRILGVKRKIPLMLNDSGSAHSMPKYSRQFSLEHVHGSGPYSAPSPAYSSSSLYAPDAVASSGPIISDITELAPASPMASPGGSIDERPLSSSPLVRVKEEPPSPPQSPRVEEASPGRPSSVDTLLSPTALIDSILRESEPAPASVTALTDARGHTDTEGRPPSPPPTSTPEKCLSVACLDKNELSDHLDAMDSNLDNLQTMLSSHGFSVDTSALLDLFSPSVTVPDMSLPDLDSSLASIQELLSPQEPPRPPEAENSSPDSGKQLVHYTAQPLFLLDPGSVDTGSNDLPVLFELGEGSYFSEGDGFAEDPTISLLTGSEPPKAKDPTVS
# How it was run: as §1
# [13] = target: T8, SPIC (Homo sapiens, UniProt Q8N5J4 1-248); conditions: protein: recombinant; tags: N-terminal GST; dsDNA, one strand shown
# T8 sequence: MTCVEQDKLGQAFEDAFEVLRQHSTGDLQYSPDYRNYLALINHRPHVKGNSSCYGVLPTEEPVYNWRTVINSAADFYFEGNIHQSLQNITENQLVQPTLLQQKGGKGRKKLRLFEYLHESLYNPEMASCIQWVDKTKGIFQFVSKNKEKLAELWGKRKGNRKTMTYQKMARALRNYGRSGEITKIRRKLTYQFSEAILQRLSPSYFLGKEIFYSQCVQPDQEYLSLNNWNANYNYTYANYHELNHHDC
# How it was run: as §1
# [14] = target: ELF4 (Homo sapiens, UniProt Q99607 1-663); conditions: protein: recombinant; tags: N-terminal GST; dsDNA, one strand shown
# ELF4, sequence (Q99607 whole entry): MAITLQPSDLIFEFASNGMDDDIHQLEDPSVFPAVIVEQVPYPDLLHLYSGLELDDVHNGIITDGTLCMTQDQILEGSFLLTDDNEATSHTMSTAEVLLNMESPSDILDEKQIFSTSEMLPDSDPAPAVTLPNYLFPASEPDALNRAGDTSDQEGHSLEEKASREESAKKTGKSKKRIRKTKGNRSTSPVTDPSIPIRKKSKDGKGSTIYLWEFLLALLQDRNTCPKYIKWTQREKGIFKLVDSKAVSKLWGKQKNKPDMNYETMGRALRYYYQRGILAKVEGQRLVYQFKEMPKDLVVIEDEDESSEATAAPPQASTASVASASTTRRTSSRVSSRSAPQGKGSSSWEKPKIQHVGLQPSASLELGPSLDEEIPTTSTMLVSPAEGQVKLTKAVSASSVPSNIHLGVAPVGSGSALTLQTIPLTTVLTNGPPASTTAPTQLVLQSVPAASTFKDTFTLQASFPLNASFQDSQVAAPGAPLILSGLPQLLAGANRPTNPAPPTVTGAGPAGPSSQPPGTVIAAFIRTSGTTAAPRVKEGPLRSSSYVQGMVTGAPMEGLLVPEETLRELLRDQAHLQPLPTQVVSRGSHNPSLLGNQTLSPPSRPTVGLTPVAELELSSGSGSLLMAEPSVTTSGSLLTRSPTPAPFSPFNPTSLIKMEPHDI
# How it was run: as §1
# [15] = target: T9, ELK4 (Homo sapiens, UniProt P28324-2 1-405); conditions: protein: recombinant; tags: N-terminal GST; dsDNA, one strand shown
# T9 sequence: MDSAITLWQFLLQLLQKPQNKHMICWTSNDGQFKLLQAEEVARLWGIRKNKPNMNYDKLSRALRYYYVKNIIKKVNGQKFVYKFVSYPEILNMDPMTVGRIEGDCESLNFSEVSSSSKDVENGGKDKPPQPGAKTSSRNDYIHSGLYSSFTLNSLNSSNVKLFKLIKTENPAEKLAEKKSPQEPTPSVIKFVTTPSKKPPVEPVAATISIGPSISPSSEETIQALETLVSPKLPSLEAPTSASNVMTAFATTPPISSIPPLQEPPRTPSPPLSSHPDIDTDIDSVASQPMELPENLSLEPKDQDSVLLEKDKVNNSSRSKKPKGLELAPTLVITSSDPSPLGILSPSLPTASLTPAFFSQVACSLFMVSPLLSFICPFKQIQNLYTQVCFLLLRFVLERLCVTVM
# How it was run: as §1
# [16] = target: T10, ETV2 (Homo sapiens, UniProt O00321 1-342); conditions: protein: recombinant; tags: N-terminal GST; dsDNA, one strand shown
# T10 sequence: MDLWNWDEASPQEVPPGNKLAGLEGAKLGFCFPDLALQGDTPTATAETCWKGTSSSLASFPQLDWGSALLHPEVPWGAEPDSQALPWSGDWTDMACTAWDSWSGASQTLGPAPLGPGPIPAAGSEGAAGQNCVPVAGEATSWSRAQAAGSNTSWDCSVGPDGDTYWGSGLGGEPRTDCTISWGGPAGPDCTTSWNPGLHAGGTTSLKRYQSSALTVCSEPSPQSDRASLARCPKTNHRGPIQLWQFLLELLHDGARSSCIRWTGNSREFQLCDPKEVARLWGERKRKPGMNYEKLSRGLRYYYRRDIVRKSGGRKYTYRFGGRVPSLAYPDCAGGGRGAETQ
# How it was run: as §1
# [17] = target: T11, ELF3 (Homo sapiens, UniProt P78545 1-371); conditions: protein: recombinant; tags: N-terminal GST; dsDNA, one strand shown
# T11 sequence: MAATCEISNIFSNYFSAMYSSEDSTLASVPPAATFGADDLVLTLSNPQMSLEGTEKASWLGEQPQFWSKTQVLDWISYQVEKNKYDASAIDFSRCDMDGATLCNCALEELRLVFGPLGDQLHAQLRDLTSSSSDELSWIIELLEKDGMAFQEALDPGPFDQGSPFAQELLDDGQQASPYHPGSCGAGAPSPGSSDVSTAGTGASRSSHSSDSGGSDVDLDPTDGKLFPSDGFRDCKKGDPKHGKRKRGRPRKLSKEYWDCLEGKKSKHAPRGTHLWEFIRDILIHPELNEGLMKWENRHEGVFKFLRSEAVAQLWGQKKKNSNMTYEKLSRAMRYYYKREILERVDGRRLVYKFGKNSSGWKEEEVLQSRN
# How it was run: as §1
# [18] = target: CRX (Homo sapiens, UniProt O43186 1-299); conditions: protein: recombinant; tags: N-terminal GST; dsDNA, one strand shown
# CRX, sequence (O43186 whole entry): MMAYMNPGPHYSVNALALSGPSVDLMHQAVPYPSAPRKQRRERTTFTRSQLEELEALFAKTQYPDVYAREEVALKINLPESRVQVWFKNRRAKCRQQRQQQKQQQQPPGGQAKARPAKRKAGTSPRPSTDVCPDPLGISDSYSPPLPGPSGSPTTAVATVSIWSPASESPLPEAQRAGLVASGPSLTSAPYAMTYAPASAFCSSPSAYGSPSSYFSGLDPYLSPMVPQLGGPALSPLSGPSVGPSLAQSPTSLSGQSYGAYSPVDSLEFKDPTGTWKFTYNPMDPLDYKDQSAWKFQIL
# How it was run: as §1
# [19] = target: ETV1 (Homo sapiens, UniProt P50549 1-477); conditions: protein: recombinant; tags: N-terminal GST; dsDNA, one strand shown
# ETV1, sequence (P50549 whole entry): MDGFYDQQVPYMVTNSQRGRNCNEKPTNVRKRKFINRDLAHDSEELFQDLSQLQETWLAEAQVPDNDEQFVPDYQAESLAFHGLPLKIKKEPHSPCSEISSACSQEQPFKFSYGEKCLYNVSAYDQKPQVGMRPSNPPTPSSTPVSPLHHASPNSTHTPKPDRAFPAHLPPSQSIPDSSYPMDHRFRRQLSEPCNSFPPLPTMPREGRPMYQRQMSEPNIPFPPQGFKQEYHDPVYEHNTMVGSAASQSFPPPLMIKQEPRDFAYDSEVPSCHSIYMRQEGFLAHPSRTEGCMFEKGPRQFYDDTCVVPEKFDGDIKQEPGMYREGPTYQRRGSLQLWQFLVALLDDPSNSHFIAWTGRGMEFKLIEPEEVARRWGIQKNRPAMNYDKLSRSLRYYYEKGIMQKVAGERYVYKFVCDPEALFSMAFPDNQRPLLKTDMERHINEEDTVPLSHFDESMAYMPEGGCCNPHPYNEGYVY
# How it was run: as §1
sequence,measurement,setting,value
TTGGTT,binding signal,[1],"1.51 fold enrichment (6-mer frequency, TF over GST control)"
same,binding signal,[2],"1.38 fold enrichment (6-mer frequency, TF over GST control)"
same,binding signal,[3],"1.45 fold enrichment (6-mer frequency, TF over GST control)"
same,binding signal,[4],"1.37 fold enrichment (6-mer frequency, TF over GST control)"
same,binding signal,[5],"1.39 fold enrichment (6-mer frequency, TF over GST control)"
same,binding signal,[6],"1.4 fold enrichment (6-mer frequency, TF over GST control)"
same,binding signal,[7],"1.43 fold enrichment (6-mer frequency, TF over GST control)"
same,binding signal,[8],"1.47 fold enrichment (6-mer frequency, TF over GST control)"
same,binding signal,[9],"1.43 fold enrichment (6-mer frequency, TF over GST control)"
same,binding signal,[10],"1.31 fold enrichment (6-mer frequency, TF over GST control)"
same,binding signal,[11],"1.44 fold enrichment (6-mer frequency, TF over GST control)"
same,binding signal,[12],"1.18 fold enrichment (6-mer frequency, TF over GST control)"
same,binding signal,[13],"1.47 fold enrichment (6-mer frequency, TF over GST control)"
same,binding signal,[14],"1.42 fold enrichment (6-mer frequency, TF over GST control)"
same,binding signal,[15],"1.32 fold enrichment (6-mer frequency, TF over GST control)"
same,binding signal,[16],"1.29 fold enrichment (6-mer frequency, TF over GST control)"
same,binding signal,[17],"1.23 fold enrichment (6-mer frequency, TF over GST control)"
same,binding signal,[18],"1.29 fold enrichment (6-mer frequency, TF over GST control)"
same,binding signal,[19],"1.4 fold enrichment (6-mer frequency, TF over GST control)"
